Assay outcomes from PubChem.
A selection: hits, their analogues and other compounds. The true share with any hit is near 2.5%.
GRK2 aptamer HTS: blocks RNA aptamer binding to human GRK2; inhibition of aptamer binding, % at 10 µM; actives 0.59% (n = 330,000); AID 488847; bead flow cytometry, FAM-aptamer displacement from GRK2; P25098;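 active means inhibition of aptamer binding above 40%, roughly 3 SD of noise, on plates passing a quality check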;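 further: median bead fluorescence of bound FAM aptamer so fluorescent compounds give negative values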
Target sequence (P25098 whole entry, looked up): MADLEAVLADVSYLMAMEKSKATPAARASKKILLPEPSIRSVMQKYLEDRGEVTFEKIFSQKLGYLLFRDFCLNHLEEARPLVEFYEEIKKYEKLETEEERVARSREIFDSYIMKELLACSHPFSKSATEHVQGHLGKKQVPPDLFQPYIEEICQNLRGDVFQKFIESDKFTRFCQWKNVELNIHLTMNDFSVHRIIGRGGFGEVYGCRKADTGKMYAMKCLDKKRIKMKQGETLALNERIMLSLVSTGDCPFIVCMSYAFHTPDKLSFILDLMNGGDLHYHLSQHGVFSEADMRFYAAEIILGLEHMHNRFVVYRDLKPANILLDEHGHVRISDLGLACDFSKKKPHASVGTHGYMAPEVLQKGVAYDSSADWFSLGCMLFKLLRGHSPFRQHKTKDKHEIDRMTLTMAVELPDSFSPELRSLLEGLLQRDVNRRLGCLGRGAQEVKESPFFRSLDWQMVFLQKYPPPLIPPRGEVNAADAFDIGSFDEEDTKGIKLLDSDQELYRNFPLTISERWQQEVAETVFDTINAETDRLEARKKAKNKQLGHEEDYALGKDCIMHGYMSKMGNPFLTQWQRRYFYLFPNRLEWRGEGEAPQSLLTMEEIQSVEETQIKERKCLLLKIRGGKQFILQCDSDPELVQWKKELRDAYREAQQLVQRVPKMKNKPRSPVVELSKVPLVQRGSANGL
MEKK2 WT-MEK5: raises or lowers MEK5 binding to wildtype human MEKK2 PB1 domain; actives 1.1% (n = 290,000); bead flow cytometry, Alexa488-MEK5 binding to MEKK2 WT; actives lie on both sides; AID 1531; binding response (% of control), % at 10 µM; in the data active means binding response below about 67% or above about 130%
MEKK3 PB1 HTS: raises or lowers MEK5 binding to the human MEKK3 PB1 domain; actives 1.4% (n = 290,000); binding response (% of control), % at 10 µM; AID 1529; Q99759; bead-based flow cytometry, Alexa488-MEK5 binding to MEKK3; actives lie on both sides; 0 = blocked by unlabeled MEK5, 100 = vehicle;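 active means binding response more than 3 SD above or below the average of its plate-row segment, actives on both sides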;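 further: Alexa488 bead fluorescence after subtracting the streptavidin-only scavenger bead signal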
MEKK2mut PB1 HTS: signal of MEK5 binding to mutant human MEKK2 PB1 domain | percent response, % at 10 µM | bead flow cytometry, Alexa488-MEK5 binding to MEKK2 mutant | actives 0.35% (n = 290,000); in the data active means percent response above about 24%, passing the limit was not always enough
MEKK2wt confirm: raises or lowers MEK5 binding to wildtype human MEKK2, retest | shares compounds with MEKK3 PB1 HTS | bead flow cytometry, Alexa488-MEK5 binding to MEKK2 WT; actives lie on both sides | binding response (% of control), % at 10 µM | actives 2.4% (n = 5,900); in the data active means binding response below about 16% or above about 210%; inactive means in between
MEKK2mut-MEK5: signal of MEK5 binding to mutant human MEKK2, retest | shares compounds with MEKK3 PB1 HTS | bead flow cytometry, Alexa488-MEK5 binding to MEKK2 mutant | percent response, % at 10 µM | actives 2% (n = 5,900) | AID 1893; in the data active means percent response mostly above about 71%, no sharp cut-off; inactive means mostly below about 38%;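 further: higher means compound restores mutant binding toward wildtype level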
MEKK3 confirm: MEKK3-MEK5 PB1 inhibition, single concentration confirmation | shares compounds with MEKK3 PB1 HTS | bead flow cytometry, Alexa488-MEK5 binding to MEKK3; hits give low values | binding response (% of control), % at 10 µM | actives 1.8% (n = 5,900) | AID 1894;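 active means binding response below 72% of control, or above a set upper limit, though filed actives all read lower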
Of the large screens only hits and unclear results are named; the others gave an inactive call (follow-up assays come after a bar, where shown); [ ] = dose if it differs, or a comment.

CCc1cc2cc(C(=O)N3CCN(Cc4ccccc4)CC3)sc2s1	MEKK3 PB1 HTS 77.0[inhibitor] | MEKK2wt confirm inactive | MEKK2mut-MEK5 inactive | MEKK3 confirm inactive
O=C(C[n+]1ccccc1)N/N=C/c1cc(Br)cc(Br)c1O	none
CC(C)C1CC(CCNCc2ccc(N(C)C)cc2)(c2ccccc2)CCO1 (stereo not drawn)	none
CCCN1CCC(=O)N(CCSc2ccc(NC(C)=O)cc2)CC1	MEKK3 PB1 HTS 71[inhibitor] | MEKK2wt confirm inactive | MEKK2mut-MEK5 inactive | MEKK3 confirm inactive
CCOC(=O)c1sc2nc(CSc3ccccc3)nc(NCCN(C)C)c2c1C	MEKK2 WT-MEK5 176.0 | MEKK2wt confirm inactive | MEKK2mut-MEK5 inactive | MEKK3 confirm inactive
Cc1cccc(C2c3[nH]c4ccccc4c3CCN2Cc2cccn2-c2ncccn2)c1 (stereo not drawn)	MEKK2 WT-MEK5 149 | MEKK2wt confirm inactive | MEKK2mut-MEK5 inactive | MEKK3 confirm inactive
CCOc1cc(CNCCc2ccc(S(N)(=O)=O)cc2)ccc1OCc1ccc(Cl)cc1	MEKK2 WT-MEK5 214, MEKK2mut PB1 HTS 46 | MEKK2wt confirm inactive | MEKK2mut-MEK5 inactive | MEKK3 confirm inactive
Cc1ccc(NC(=O)C2C3CCC(O3)C2C(=O)O)cc1C (stereo not drawn)	none
CC1CCC2C(C1)Nc1c(C(=O)O)cccc1C2(C)C (stereo not drawn)	none
O=C(CSc1ncccn1)n1c2c(c3ccccc31)CCCC2	none
O=C(CSc1nccn1-c1cccc(Cl)c1)NO	none
COc1ccc(/C=C2/SC(=S)N(Cc3ccccc3)C2=O)cc1O	none
CC(C(=O)c1ccc(Br)cc1)[n+]1cccc2ccccc21 (stereo not drawn)	none
Cc1cc(Cl)ccc1NC(=S)NCCc1ccc(S(N)(=O)=O)cc1	none
COc1ccc(C(CCN2CCCC2)c2c(OC)cc(OC)c3c(-c4ccccc4)cc(=O)oc23)cc1 (stereo not drawn)	MEKK2 WT-MEK5 152.0 | MEKK2wt confirm inactive | MEKK2mut-MEK5 inactive | MEKK3 confirm inactive
CCOC(=O)c1c(-c2ccccc2)oc2ccc(O)c(CN3CCN(C)CC3)c12	none
CC(C)(O)C#Cc1ccc(C(=O)N2CCN(c3ccc(Cl)cc3)CC2)cc1	MEKK3 PB1 HTS 49[inhibitor] | MEKK2wt confirm inactive | MEKK2mut-MEK5 inactive | MEKK3 confirm inactive
CN(C)CCNc1oc(COc2ccc(Cl)cc2Cl)nc1C#N	MEKK2 WT-MEK5 170, MEKK2mut PB1 HTS 55 | MEKK2wt confirm inactive | MEKK2mut-MEK5 inactive | MEKK3 confirm inactive
Cc1cccc(NC(=O)c2ccc(S(=O)(=O)C(F)F)cc2)c1C	MEKK3 PB1 HTS 137 | MEKK2wt confirm inactive | MEKK2mut-MEK5 inactive | MEKK3 confirm inactive
COc1ccc(C(=O)N[C@H](C(=O)Nc2ccc(OC)nc2)C(C)C)cc1	none
OCCCCNCc1ccc(OCc2ccccc2Cl)cc1	MEKK2 WT-MEK5 163.0, MEKK2mut PB1 HTS 27.0 | MEKK2wt confirm inactive | MEKK2mut-MEK5 inactive | MEKK3 confirm inactive
O=C(NCc1ccc2c(c1)OCO2)c1ccc(COc2cccc(Cl)c2)o1	none (no result: MEKK2 WT-MEK5, MEKK3 PB1 HTS, MEKK2mut PB1 HTS)
CC1=Nc2cc(C(=O)NCc3ccco3)ccc2Sc2ccc(C)cc21	none
CCS(=O)(=O)N1CCCC(C(=O)NCC2CCCO2)C1 (stereo not drawn)	none
Cc1oc(-c2ccccc2Cl)nc1Cn1cccc1C1=NC(c2ccccc2)CO1 (stereo not drawn)	MEKK2 WT-MEK5 29[inhibitor], MEKK3 PB1 HTS 19[inhibitor] | MEKK2wt confirm inactive | MEKK2mut-MEK5 inactive | MEKK3 confirm inactive
CCOC(=O)c1ccc(N2CN(CC)CNC2=S)cc1	MEKK3 PB1 HTS 130.0 | MEKK2wt confirm inactive | MEKK2mut-MEK5 inactive | MEKK3 confirm inactive
NC(=O)c1ccc(Nc2ccc([N+](=O)[O-])cc2[N+](=O)[O-])cc1	none
CCOC(=O)c1sc2nc(C)nc(NCCc3ccccn3)c2c1C	none (no result: MEKK2 WT-MEK5, MEKK3 PB1 HTS, MEKK2mut PB1 HTS)
Cc1onc(-c2ccccc2Cl)c1C(=O)NCCN1Cc2ccccc2C1=O	MEKK2 WT-MEK5 2.0[inhibitor], MEKK3 PB1 HTS 1.0[inhibitor] | MEKK2wt confirm inactive | MEKK2mut-MEK5 inactive | MEKK3 confirm inactive
Cn1ccnc1C(O)c1cccc(OCc2ccccc2)c1 (stereo not drawn)	none
N=c1n(CC(=O)c2ccc(Br)s2)c2ccccc2n1Cc1ccccc1	MEKK2 WT-MEK5 158 | MEKK2wt confirm inactive | MEKK2mut-MEK5 inactive | MEKK3 confirm inactive
O=[N+]([O-])c1ccc(N2CCCC2)nc1	none
O=C(NNC1=C(C(=O)C(F)(F)F)CCC1)c1ccc(Br)cc1	MEKK3 PB1 HTS 125, MEKK2mut PB1 HTS 25 | MEKK2wt confirm inactive | MEKK2mut-MEK5 inactive | MEKK3 confirm inactive
CS/C(N)=N/N=C/c1c(O)ccc2ccccc12	MEKK3 PB1 HTS 133 | MEKK2wt confirm inactive | MEKK2mut-MEK5 inactive | MEKK3 confirm inactive
O=S(=O)(c1cccc2nsnc12)N1CCN(c2ccc(F)cc2)CC1	MEKK3 PB1 HTS 72[inhibitor] | MEKK2wt confirm inactive | MEKK2mut-MEK5 inactive | MEKK3 confirm inactive
COc1ccc(C(C(=O)NC2CCCCC2)N(C(=O)c2sc(C)nc2C)c2ccc(OC)cc2)cc1 (stereo not drawn)	MEKK3 PB1 HTS 46[inhibitor] | MEKK2wt confirm inactive | MEKK2mut-MEK5 inactive | MEKK3 confirm inactive
Cc1ccc(NC(=S)N(Cc2ccco2)C2CCN(C(C)C)CC2)cc1	MEKK3 PB1 HTS 132 | MEKK2wt confirm inactive | MEKK2mut-MEK5 inactive | MEKK3 confirm inactive
CC(C)(C)C1CCC(OC(=O)c2ccncc2)CC1 (stereo not drawn)	none
N/C(=N\OC(=O)C1CCCCC1)c1ccncc1	none
Cc1ccc(-c2n[nH]c(Cc3ccccc3)n2)cc1	none
O=[n+]1c2c(n([O-])c3cc(F)ccc31)CCCC2	none (no result: MEKK2 WT-MEK5, MEKK3 PB1 HTS, MEKK2mut PB1 HTS)
CCC(C)NC(=O)CSc1nc2c(sc(=S)n2-c2cc(Cl)ccc2OC)c(=O)[nH]1 (stereo not drawn)	none
Cc1cccc(OCCCC(=O)NCCc2ccccc2)c1	MEKK3 PB1 HTS 137 | MEKK2wt confirm inactive | MEKK2mut-MEK5 inactive | MEKK3 confirm inactive
Cc1cc(C)nc(NC(=NCCc2c[nH]c3ccccc23)NC(=O)Nc2ccc(Cl)cc2)n1	MEKK3 PB1 HTS 59[inhibitor] | MEKK2wt confirm inactive | MEKK2mut-MEK5 inactive | MEKK3 confirm inactive
COc1ccc(-c2csc(NC(=O)CN3C(=O)CCC3=O)n2)c(OC)c1	MEKK3 PB1 HTS 142.0 | MEKK2wt confirm inactive | MEKK2mut-MEK5 inactive | MEKK3 confirm inactive
O=C(N1CCN(c2ccccc2)CC1)C12CC3CC(CC(C3)C1)C2	none
